Calls of active or inactive are those of the source. The calls were made as follows: active = hit-call score of the fitted dose curve at least 0.9, where 1 is the maximum; inactive = score below 0.9.

The nature of the experiment: ATG_MRE_CIS: Attagene CIS-FACTORIAL HepG2 Assay for human Metal Responsive Element (MRE) (AID 2282954). The note with it: HepG2 MRE cis-reporter transcription, Attagene multiplex; actives raise or lower the signal. The method, then:
ATG_CIS is a cell-based, multiplexed-readout assay that uses HepG2, a human liver cell line, with measurements taken at 24 hours after chemical dosing in a 24-well plate.ATG_MRE_CIS is one of 52 assay component(s) measured or calculated from the ATG_CIS assay. It is designed to make measurements of mRNA induction, a form of inducible reporter, as detected with fluorescence intensity signals by Reverse transcription polymerase chain reaction (RT-PCR) and Capillary electrophoresis technology.Data from the assay component ATG_MRE_CIS was analyzed into 1 assay endpoint. This assay endpoint, ATG_MRE_CIS, was analyzed with bidirectional fitting relative to DMSO as the negative control and baseline of activity. Using a type of inducible reporter, measures of mRNA for gain or loss-of-signal activity can be used to understand the reporter gene at the transcription factor-level as they relate to the gene MTF1. Furthermore, this assay endpoint can be referred to as a primary readout, because this assay has produced multiple assay endpoints where this one serves a reporter gene function. To generalize the intended target to other relatable targets, this assay endpoint is annotated to the dna binding intended target family, where the subfamily is zinc finger.
Human liver HepG2 cells are transiently transfected with multiple reporter transcription units (MRTUs) in 6-well plates using FuGene 6 reagent (Roche; 3 ml FuGene/1 mg DNA). The MRTU constructs are regulated by a cis-regulating element (promoter). […] A major difference between the CIS and TRANS system is that in CIS activities of endogenous TFs are measured, whereas the TRANS assay evaluates changes in activities of exogenous, chimeric NR-Gal4 proteins. […] At the end of 24 hour incubation, total RNA was isolated using TriZol reagent (Invitrogen). The isolated RNA is then reverse-transcribed using oligo(dT) primer and Mo-MLV reverse transcriptase (Invitrogen) with DNAse I (Ambion) treatment for 30 min. The one-tenth of the produced cDNA was amplified by PCR using Taq DNA polymerase (Invitrogen) and two reporter sequence-specific primers. The PCR products were fluorescently labeled by primer extension with 6-arboxyfluorescein (6-FAM) 5'-labeled reporter sequence-specific primer (2 min at 95 C, 20 s at 68 C and 10 min at 72 C) and these products were digested with 5U of HpaI (New England Biolabs) for 2h at 37 C. The fragments were purified using Qiaquick PCR columns (Qiagen), analyzed on an ABI 3130xL genetic analyzer (Applied Biosystems) with peak positions identified by using a set of X-rhodamine (ROX)-labeled MapMarker1000 molecular weight standards (BioVentures). The raw capillary electrophoresis data was processed using Attagraph software (Attagene).
With `Nc1ccc(-c2ccc(N)c(N)c2)cc1N`, the call was inactive.

Regarding `CN(C)CCC#N`, the outcome was inactive.

Regarding `O=C(CCN1CC1)OCC(CO)(COC(=O)CCN1CC1)COC(=O)CCN1CC1`, the call was inactive.

As to `CCC[N+](=O)[O-]`, the compound was classed as inactive.

The term AC50 denotes the midpoint of the concentration-response curve, whichever way the signal moves. With `CCCCCc1cc(O)cc(O)c1`, the AC50 is 100 µM (active).

With `CCC(C)c1cc([N+](=O)[O-])cc([N+](=O)[O-])c1OC(=O)C=C(C)C` (stereo not given), the AC50 was 27.5 µM (active).

On to `CC(Cc1ccc(C(C)(C)C)cc1)CN1C[C@@H](C)O[C@@H](C)C1` (stereo not given in full), for which the AC50 is 24.2 µM (active).

Consider `Cc1ccc(OP(=O)(Oc2ccc(C)cc2)Oc2ccc(C)cc2)cc1` (tested in a mixture with another compound), for which the result was inactive.

As for `CCCCCCCCCCCC#N`, the concentration at half-maximal activity (AC50) is 136 µM (active).

On to `CC(C)(c1cc(Cl)c(O)c(Cl)c1)c1cc(Cl)c(O)c(Cl)c1`, for which the AC50 was 58.4 µM (active).

With `[CH3][Sn]([Cl])([Cl])[Cl]`, the compound was called inactive.

Take `COC(C)(C)CCC[C@H](C)C/C=C/C(C)=C/C(=O)OC(C)C`: the AC50 was 36.6 µM (active).

For `Cc1cc(C)c(C2=C(OC(=O)CC(C)(C)C)C3(CCCC3)OC2=O)c(C)c1`, the AC50 was 76 µM (active).

As for `CCC(Br)(CC)C(=O)NC(N)=O`, the result was inactive.

As for `CC(C)CCCCCCCOC(=O)c1ccccc1C(=O)OCCCCCCCC(C)C`, the compound was classed as inactive.

Consider `CC(C)(O)C#N`, for which the compound was called inactive.

For the compound `O=C1C=CC(=O)C=C1`, the outcome was inactive.

On to `C=CC(=O)OCCCCOC(=O)C=C`, for which the AC50 is 64 µM (active).

Consider `[CH3][Sn]([CH3])([Cl])[Cl]`, for which the call was inactive.

On to `Cl/C=C\CCl`, for which the call was inactive.

With `CCC(C)c1cc(C(C)(C)C)cc(-n2nc3ccccc3n2)c1O` (stereo not given), the compound was classed as inactive.

Consider `CNC(=N[N+](=O)[O-])NCC1CCOC1` (stereo not given), for which the outcome was inactive.

For the compound `O=C1C(Cl)=C(Cl)C(=O)C(Cl)=C1Cl`, the result was inactive.

With `O=C(O)CCCc1ccc(N(CCCl)CCCl)cc1`, the outcome was inactive.

With `CCCCOP(=O)(O)OCCCC`, the result was inactive.

For `CN1C(=O)CCS(=O)(=O)C1c1ccc(Cl)cc1` (stereo not given), the result was inactive.

Turning to `ClC1=C(Cl)[C@]2(Cl)[C@@H]3[C@@H](Cl)[C@H](Cl)C[C@@H]3[C@@]1(Cl)C2(Cl)Cl`, the compound was classed as inactive.

On to `CCNCC`, for which the compound was classed as inactive.

Consider `CC(C)C#N`, for which the outcome was inactive.

For `ClCCCCCCCl`, the outcome was inactive.

With `CSc1nc(N=[N+]=[N-])nc(NC(C)C)n1`, the compound was classed as inactive.

`C=COCCCl`: the compound was called inactive.

In the case of `Clc1ccc(-c2ccccc2)cc1`, the outcome was inactive.

On to `O=CNC(N1CCN(C(NC=O)C(Cl)(Cl)Cl)CC1)C(Cl)(Cl)Cl` (stereo not given), for which the outcome was inactive.

Take `c1ccc(Nc2ccc3ccccc3c2)cc1`: the outcome was inactive.

On to `C=CCO`, for which the call was inactive.

In the case of `O=C(O)CCl`, the result was inactive.

On to `CN1C[C@H](C(=O)N[C@]2(C)O[C@@]3(O)[C@@H]4CCCN4C(=O)[C@H](Cc4ccccc4)N3C2=O)C=C2c3cccc4[nH]cc(c34)C[C@H]21`, for which the compound was classed as inactive.

With `CC(C)[C@@H](C(=O)O[C@@H](C#N)c1cccc(Oc2ccccc2)c1)c1ccc(Cl)cc1`, the compound was classed as inactive.

For the compound `CC(O)CN(CC(C)O)CC(C)O` (stereo not given), the result was inactive.

The record behind these values is PubChem BioAssay (EPA / NIEHS).
